Vif-APOBEC3G blk: inhibitors of Vif-APOBEC3G interaction | Q9HC16 | Potency, µM (series often up to 46.1 µM), for the others: at the top dose activity, negative = active, most hits filed as inhibitors | 410,000 compounds, 0.076% hits | HeLa A3G-eYFP + Vif (tagged APOBEC3G with the HIV-1 protein that degrades it), YFP fluorescence, overnight; also: potency is read from the fitted curve at half-maximal effect; % is scaled to controls: 0 for no effect and ±100 for the full control effect; nearly all actives have a fitted effect of over 60% in size
Target sequence (Q9HC16 whole entry, looked up): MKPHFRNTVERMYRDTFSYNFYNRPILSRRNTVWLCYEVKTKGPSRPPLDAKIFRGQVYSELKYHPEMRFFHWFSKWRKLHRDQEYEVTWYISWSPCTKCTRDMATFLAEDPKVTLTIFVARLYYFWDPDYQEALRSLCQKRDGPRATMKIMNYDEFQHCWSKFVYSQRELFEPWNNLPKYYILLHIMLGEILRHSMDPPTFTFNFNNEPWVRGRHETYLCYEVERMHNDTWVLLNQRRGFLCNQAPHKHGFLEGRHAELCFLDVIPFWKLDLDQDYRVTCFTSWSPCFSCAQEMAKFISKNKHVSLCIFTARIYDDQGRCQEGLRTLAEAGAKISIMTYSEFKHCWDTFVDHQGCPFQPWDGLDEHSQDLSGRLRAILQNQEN
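HeLa cells stably expressing Vif and C-terminally eYFP-tagged A3G, seeded overnight at 37 deg C, then exposed to compound by pintool overnight at 37 deg C. Rise in yellow fluorescence (Ex 488/Em 500-530, Acumen) marks blocked Vif-driven A3G degradation.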
Vif-A3F inh: inhibitors of Vif-A3F interaction. HeLa A3F-eYFP + Vif (tagged APOBEC3F with the HIV-1 protein that degrades it), YFP fluorescence increase. Potency, µM (series often up to 46.1 µM), for the others: top-dose activity, negative = active. 390,000 compounds, 0.2% hits. AID 602313; also: potency is read from the fitted curve at half-maximal effect; % of control where 0% means no effect; nearly all actives have a fitted effect of over 65% in size
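Fluorescence increase (Ex 488/Em 500-530) after overnight compound treatment at 37 deg C flags inhibition of Vif-driven A3F-eYFP loss in stable HeLa A3F-eYFP/Vif cells seeded overnight beforehand.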
MCF10A rerep: inducers of DNA re-replication in MCF 10A breast cells. Potency, µM (highest dose often 46.1 µM), for inactives: at the top dose activity, positive = re-replication, usual class: activators. 350,000 compounds, 2.9% hits. MCF 10A DNA re-replication, Hoechst nuclear intensity, 48 h; also: potency is read from the fitted curve at half-maximal effect; % of control where 0% means no effect; nearly all actives have a fitted effect of over 50% in size
SW480 rereplic: DNA re-replication induction in SW480 cells | Potency, µM (top dose mostly 46.1 µM), without a hit: at the highest dose re-replication activation, most hits filed as activators | SW480 DNA re-replication, Hoechst DNA content imaging, 48 h | 340,000 compounds, 1.8% hits; also: potency is read from the fitted curve at half-maximal effect; % of control where 0% means no effect; nearly all actives have a fitted effect of over 55% in size
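Hoechst fluorescence of nuclei (405 nm excitation, 500-530 nm emission) measured by plate-scanning imager after 48 hr compound exposure at 37 C; re-replication scored as increased number of nuclei with elevated intensity.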
IL1B secr inh: blocks inflammasome-driven IL-1 beta release. activity change, % at 57.5 µM. 360,000 compounds, 4.7% hits. THP-1 LPS/ATP IL-1B secretion, AlphaLISA, 16 h; stronger effect = lower value. AID 743279; in the data active = activity change below about -50%; inconclusive = mostly about -30% to -49%; also: % is scaled to controls: 0 for no effect and ±100 for the full control effect
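THP-1 cells pretreated 1 hr with compounds (up to 57.5 uM final), then stimulated with LPS (250 ng/mL final) plus ATP (1.25 mM final); secreted IL-1B measured by AlphaLISA after 16 hr, decreased signal indicating inhibition.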
Giardia kill: kills Giardia lamblia; Giardia lamblia trophozoite viability; activity change, % at 7.66 µM, hits read low; 340,000 compounds, 0.15% hits; AID 540267; in the data active = activity change below about -80%; inconclusive = between about -30% and that limit;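 also: parasites exposed to compound for two days anaerobically before the ATP read; % is scaled to controls: 0 for no effect and ±100 for the full control effect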
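Giardia lamblia trophozoites (100 cells/well) were incubated with compounds for 48 h at 37 deg C under anaerobic conditions. Viability was read as ATP content by one-step luminescence after 15-30 min at room temperature.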
Active calls of the source: *; ? = inconclusive; nt = no result given. Compounds with a hit are over-represented: about 6.9% of the library has one in this group of screens. Unless noted, calls follow the shape of the dose curve; as a rule, active = well fitted curve in the direction sought with a large enough effect; inconclusive = small, poorly fitted or top-dose-only effect, or another doubt; inactive = no such curve, though single readings can be large; an effect the other way counts as inactive or inconclusive.

SMILES	Vif-APOBEC3G blk	Vif-A3F inh	MCF10A rerep	SW480 rereplic	IL1B secr inh	Giardia kill
Cc1ccc(-c2c[n+]3c(n2-c2ccccc2)CCC3)cc1	2%	5%	8.2µM*	?	-53*	2
COc1ccc(/C=N/NC(=O)c2ccn[nH]2)cc1COc1ccc(Cl)cc1Cl	-16%	-8%	12µM*	?	-79*	0
O=C(CCN1C(=O)/C(=C/c2cccs2)SC1=S)N1CCCCC1	-2%	-16%	?	23µM*	-104*	7
Cc1onc(-c2ccccc2Cl)c1C(=O)N1CCC(C(N)=O)CC1	0%	-2%	4%	4%	15	-9
Cc1ccc(C(=O)N/C(=C\c2ccc(-c3ccccc3[N+](=O)[O-])o2)C(=O)NCCCN(C)C)cc1	2%	?	11%	2%	5	-21
Cc1nc2nc[nH]n2c(=O)c1NS(=O)(=O)c1ccc(Br)cc1	4%	2%	nt	nt	nt	nt
CC(Nc1nc(-c2cccc(Br)c2)cs1)c1nc2cc(Cl)c(N3CCCCC3)cc2n1CCOCCO (centres undefined)	-13%	-15%	?	-32%	-55*	5
Cc1ccc(-n2ncc(C(=O)NCc3ccco3)c2C2CCN(C(=O)OC(C)(C)C)CC2)c(C)c1	3%	0%	nt	nt	nt	nt
Cc1ccc2[nH]c3c(N4CCc5ccccc5C4)ncnc3c2c1	?	0%	?	3%	-83*	13
COc1ccc(N2CCN(S(=O)(=O)c3ccc4oc(=O)c5ncn(C)c5c4c3)CC2)cc1	2%	-5%	nt	nt	nt	nt
CCOC(=O)Cc1c(C)nc2c(-c3ccccc3OC)c(C)nn2c1C	-1%	-3%	8%	1%	-11	-4
FC(F)(F)Sc1ccc(NC(=S)NCc2ccccc2)cc1	-22%	-7%	?	-1%	-88*	6
Cc1ccc(C)c(NC(=S)NCCSc2ccc(Cl)cc2)c1	3%	14%	?	1%	?	-4
N#C/C(=C\c1c(Oc2ccc(Br)cc2)nc2ccccn2c1=O)c1nc2ccccc2s1	3%	-6%	nt	nt	nt	nt
COc1ccc(CCNC(=O)C2CCN(C(=O)c3ccc(Cl)cc3)CC2)cc1	-1%	-11%	-1%	1%	9	-20
O=C(Nc1ccc(-c2nnc3n2CCCCC3)cc1)c1cc2ccccc2o1	6%	7%	0%	2%	-199*	-4
OC[C@@H]1[C@@H](c2ccc(Cl)cc2)C(c2ccc(F)cc2)=NN1c1ccccc1	-22%	4%	1.8µM*	4.1µM*	0	-9
CC(=O)NC(c1cccc([N+](=O)[O-])c1)c1ccc2cccnc2c1O (centres undefined)	-8%	?	15µM*	?	189	-15
[O-][n+]1cccc2c(Br)cc(Br)c(O)c21	-12%	?	?	2%	-62*	-6
COc1ccc(CN(C)C(=O)c2ccc(Oc3ccccc3)cc2)cc1F	0%	8%	?	?	-74*	2
O=C(NCCS(=O)(=O)N1CCN(c2ccccc2)CC1)C(c1ccccc1)c1ccccc1	7%	6%	nt	nt	nt	nt
Cc1ccc2oc(=O)c3cc(C(=O)NCCCN4CC(C)CC(C)C4)sc3c2c1 (centres undefined)	-1%	-4%	0%	-10%	-83*	12
N#C/C(=C\c1ccc(Cl)cc1)c1nc(-c2cc3c(ccc4ccccc43)oc2=O)cs1	-1%	-18%	nt	nt	nt	nt
COC(=O)C1=C[C@@H](C(=O)OC)[C@@H]2C3=C(C(=O)[C@@]2(C)NC(=O)c2ccccc2)[C@H](C)[C@@H]2C(=O)N(Cc4ccccc4)C(=O)[C@@H]2[C@@H]3C1	-3%	nt	nt	nt	nt	20
O=C(NCc1ccco1)c1cc(S(=O)(=O)N2CCCc3ccccc32)ccc1Cl	1%	-3%	?	6%	0	3
FC(F)(F)c1cccc(-c2nnn3c2nc(NC2CCCCC2)c2ccccc23)c1	4%	-6%	nt	nt	nt	nt
Cc1ccccc1CSc1nc2cccnc2n1Cc1ccc(C(=O)NCCc2cccs2)cc1	-23%	6%	nt	nt	nt	nt

From PubChem BioAssay
